# From the supplement of paper PMC6555819
# System: PPARg:RXRa IVT, anti-PPARg (NR concentration 270 nM, RXRa partner concentration 90 nM)
# Assay: PBM binding z-score (relative to random genomic background probes); higher = stronger binding; sequences stand for … in GC…GCGATTGACAGCGTAGAATGAAGG
# Summary of the method: (§1)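 Custom Agilent 4×180K protein-binding microarrays carried double-stranded probes, each with a 34-nt variable region. These regions held direct-repeat seeds, single-nucleotide variants, half-site ablations and random human genomic background sequences. Ligand-free nuclear receptor dimers were incubated on the arrays for 1 h, antibodies against each partner (one per run) detected binding, and scanned fluorescence was regression-normalized. Binding z-scores take the random background probes as reference.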
row,Sequence,PBM binding z-score
1,CCAGACAGGTGAGAAGGGAACTCAGCCTCGATTA,0.343
2,ACTCGGAGGACAAAGGTCTGAGCTACGCCAGTGA,0.315
3,ACCTCTAGGTAACCAAGTTCAGTGAATGCCGAAC,2.09
4,AATACAGGGTCATCGTAGGCCGGAGTACGCACAG,4.02
5,CCACCAAGGTGAACAAGGTCGTTGATTACTATTC,2.55
6,CCGAGTAGGTTATGGCGCATTCAGGCAACGGTGA,1.71
7,ACTTACGGGTCAACGAGGGTATAGCACGCGTATA,3.73
8,CGTCCAAGGTCAGAGAGGTCAGTCAATGCCGAGT,3.35
9,CAAACTAGGTCAAGAGGTTAAAGTCCGCTTCCCG,8.39
10,TCTAGCAGGCCAGAGAGTCACTCAAGAGGTACGG,-0.685
11,TCTTTTAGATCAAAGGTTAAGAAAGCCGAAGCCT,3.01
12,CAAACTTGGTCAAGGTCAAAGTCGGTTTGTGCCA,3.79
13,GCGACTGTGGCATCAGCAGGTTACCATAACTTAA,0.27
14,ATCGAAAGGTCGAGGAGAGTATAGAGAAAGGGAA,1.22
15,CATACAGGGTCAGCTAGGCCACAGTAGGGACGGC,2.82
16,TCATATAGGAAAATGCTAGGTGAAAGTCCGATCT,0.68
17,CCTCGGAGGACAGAACGTCAGAGCTGTCCGCTTT,-0.846
18,CCGACTGGGGCATAAGGTTACCATGAGCCAGCCC,3.31
19,TCTTGTAGATCAAGCAGGTTTAGAAAGCCTGAGT,0.0829
20,GGAACGAGGGCAAGTTGATGGCAGAGTTTGATGG,2.56

row,Sequence,PBM binding z-score
1,CCTCGGAGGACAACAGGTGGTCAGAGCTGCCAGA,-0.616
2,TCGAGTAGGTTCCCAATGGGGCATTCAGCTTTCT,0.261
3,TCGAATAGGTTAGTCGGGGCATTCAGCCAACATA,0.81
4,TCGAGTAGGTTACCAATGGGGTATTCAGCTTTCT,2.46
5,CAAACTAGTTCAAGGTCAAAGTCGGTTTGTGCCA,3.26
6,CGAACTAGGTCATCCAGGACAGCGAATACATTGA,8.15
7,ATACCAAAGTGATCGTGAGGTCGTTGATACTAAC,0.345
8,ACCTCTAGGTAAGACTCAGTTCAGTGAAGAACGC,0.243
9,TCATATAGGTAAAATGTGAAAGTCGGTGTGGTAA,2.51
10,CCGACTGGGGCAGAAAGGTTACCATCCCATCCGG,1.69
11,TGGAGTAGGTTAGGGGCATTCAGAATGGCGTCGA,3.44
12,CCTACTGGGCCAAAGTCATTGATCAGTCAAAGCA,3.6
13,ATTCGGAGGACAAAGGTCAGAGCTACGCCAGTGA,3.74
14,ATACCAAGGTGATCGTGAGGTCGTTGAGACTAAC,1.15
15,GCTAGCAGGCCAGTTGGGTCACTCAATGACGGGC,0.353
16,CCTACTGGGCCCAAAAGGTCATTGATGCCGATAA,1.66
17,AGAACGAGGGCACGATGAGTTGATAGCAGAGTAG,3.91
18,TCATATAAGTAATACAGGTGAAAGTCGGCATCTA,1.87
19,ATCGAAATGTCGACGAGGTGAGTATACACCGTTT,0.676
20,TCTCGGAGGACACGAAAGGTCAGAGCTCGACATC,1.53

# System: PPARg DBDmut:RXRa IVT, anti-PPARg (DBD mutation: PPARg1 K132A/R137A, NR concentration 270 nM, RXRa partner concentration 90 nM)
# Assay: as above
# Summary of the method: as §1
row,Sequence,PBM binding z-score
1,CCAGACAGGTGAGAAGGGAACTCAGCCTCGATTA,-0.35
2,ACTCGGAGGACAAAGGTCTGAGCTACGCCAGTGA,-0.994
3,ACCTCTAGGTAACCAAGTTCAGTGAATGCCGAAC,0.112
4,AATACAGGGTCATCGTAGGCCGGAGTACGCACAG,1.63
5,CCACCAAGGTGAACAAGGTCGTTGATTACTATTC,0.528
6,CCGAGTAGGTTATGGCGCATTCAGGCAACGGTGA,-0.391
7,ACTTACGGGTCAACGAGGGTATAGCACGCGTATA,1.66
8,CGTCCAAGGTCAGAGAGGTCAGTCAATGCCGAGT,-0.282
9,CAAACTAGGTCAAGAGGTTAAAGTCCGCTTCCCG,1.58
10,TCTAGCAGGCCAGAGAGTCACTCAAGAGGTACGG,-1.43
11,TCTTTTAGATCAAAGGTTAAGAAAGCCGAAGCCT,1.08
12,CAAACTTGGTCAAGGTCAAAGTCGGTTTGTGCCA,0.249
13,GCGACTGTGGCATCAGCAGGTTACCATAACTTAA,-0.703
14,ATCGAAAGGTCGAGGAGAGTATAGAGAAAGGGAA,1.53
15,CATACAGGGTCAGCTAGGCCACAGTAGGGACGGC,0.893
16,TCATATAGGAAAATGCTAGGTGAAAGTCCGATCT,0.369
17,CCTCGGAGGACAGAACGTCAGAGCTGTCCGCTTT,-2.12
18,CCGACTGGGGCATAAGGTTACCATGAGCCAGCCC,-0.794
19,TCTTGTAGATCAAGCAGGTTTAGAAAGCCTGAGT,-0.44
20,GGAACGAGGGCAAGTTGATGGCAGAGTTTGATGG,-0.155

row,Sequence,PBM binding z-score
1,CCTCGGAGGACAACAGGTGGTCAGAGCTGCCAGA,-2.74
2,TCGAGTAGGTTCCCAATGGGGCATTCAGCTTTCT,-1.28
3,TCGAATAGGTTAGTCGGGGCATTCAGCCAACATA,-0.355
4,TCGAGTAGGTTACCAATGGGGTATTCAGCTTTCT,-0.47
5,CAAACTAGTTCAAGGTCAAAGTCGGTTTGTGCCA,0.529
6,CGAACTAGGTCATCCAGGACAGCGAATACATTGA,1.97
7,ATACCAAAGTGATCGTGAGGTCGTTGATACTAAC,0.693
8,ACCTCTAGGTAAGACTCAGTTCAGTGAAGAACGC,-0.124
9,TCATATAGGTAAAATGTGAAAGTCGGTGTGGTAA,0.236
10,CCGACTGGGGCAGAAAGGTTACCATCCCATCCGG,-0.348
11,TGGAGTAGGTTAGGGGCATTCAGAATGGCGTCGA,1.09
12,CCTACTGGGCCAAAGTCATTGATCAGTCAAAGCA,-0.537
13,ATTCGGAGGACAAAGGTCAGAGCTACGCCAGTGA,0.302
14,ATACCAAGGTGATCGTGAGGTCGTTGAGACTAAC,0.272
15,GCTAGCAGGCCAGTTGGGTCACTCAATGACGGGC,-1.62
16,CCTACTGGGCCCAAAAGGTCATTGATGCCGATAA,-0.622
17,AGAACGAGGGCACGATGAGTTGATAGCAGAGTAG,0.853
18,TCATATAAGTAATACAGGTGAAAGTCGGCATCTA,0.985
19,ATCGAAATGTCGACGAGGTGAGTATACACCGTTT,0.668
20,TCTCGGAGGACACGAAAGGTCAGAGCTCGACATC,0.174
